# In the supplement of paper PMC11732987, “Enantioselective OTUD7B fragment discovery through chemoproteomics screening and high-throughput optimisation” (Communications Chemistry, 2025):
# A number with no mark means an inactive call.
# What was measured:
# Assay in all cases: log2 ratio of Biotin-Ahx-Ub-VS probe labelling (fragment/DMSO); higher = less target engagement (more negative = stronger competition), active = hit call of the paper (q ≤ 0.05, log2 ratio ≤ -1)
# Conditions in all cases: compound concentration: 200 uM; treatment time: 3 h
# [1] = target: T1, USP19 (UniProt O94966)
# T1 sequence (whole entry): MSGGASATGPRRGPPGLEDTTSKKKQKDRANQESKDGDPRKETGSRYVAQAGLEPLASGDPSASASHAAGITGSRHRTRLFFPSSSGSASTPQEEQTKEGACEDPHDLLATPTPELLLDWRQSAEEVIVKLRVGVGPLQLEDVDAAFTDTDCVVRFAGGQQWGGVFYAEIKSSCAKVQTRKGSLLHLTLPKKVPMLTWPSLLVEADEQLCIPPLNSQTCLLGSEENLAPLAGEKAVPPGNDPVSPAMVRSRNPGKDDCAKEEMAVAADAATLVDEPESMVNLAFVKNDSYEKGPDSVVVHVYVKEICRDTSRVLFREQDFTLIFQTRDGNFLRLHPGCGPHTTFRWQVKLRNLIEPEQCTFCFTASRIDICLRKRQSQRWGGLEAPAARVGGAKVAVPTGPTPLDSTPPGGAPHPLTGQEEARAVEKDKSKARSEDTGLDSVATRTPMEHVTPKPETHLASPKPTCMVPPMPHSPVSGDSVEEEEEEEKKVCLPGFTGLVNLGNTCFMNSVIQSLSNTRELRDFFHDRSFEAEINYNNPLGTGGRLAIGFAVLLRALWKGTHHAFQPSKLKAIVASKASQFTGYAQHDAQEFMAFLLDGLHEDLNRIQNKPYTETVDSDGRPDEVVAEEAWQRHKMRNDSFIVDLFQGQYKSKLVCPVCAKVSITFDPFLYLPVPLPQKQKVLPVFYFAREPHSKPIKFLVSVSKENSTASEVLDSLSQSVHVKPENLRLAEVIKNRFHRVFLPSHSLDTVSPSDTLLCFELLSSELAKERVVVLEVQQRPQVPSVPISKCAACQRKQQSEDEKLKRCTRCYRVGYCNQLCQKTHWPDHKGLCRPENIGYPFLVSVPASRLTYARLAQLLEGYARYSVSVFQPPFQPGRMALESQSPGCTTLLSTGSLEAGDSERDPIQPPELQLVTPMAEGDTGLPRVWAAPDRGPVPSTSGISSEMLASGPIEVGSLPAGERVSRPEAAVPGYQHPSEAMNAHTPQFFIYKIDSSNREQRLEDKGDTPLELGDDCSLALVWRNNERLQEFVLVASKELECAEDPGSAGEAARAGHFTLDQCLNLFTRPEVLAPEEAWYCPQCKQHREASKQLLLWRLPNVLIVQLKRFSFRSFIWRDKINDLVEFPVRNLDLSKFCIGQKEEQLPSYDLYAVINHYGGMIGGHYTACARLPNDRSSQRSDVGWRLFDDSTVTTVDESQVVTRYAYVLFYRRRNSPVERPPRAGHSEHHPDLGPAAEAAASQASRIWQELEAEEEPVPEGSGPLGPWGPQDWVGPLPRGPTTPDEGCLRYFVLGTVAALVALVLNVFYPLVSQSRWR
# Procedure, shortened: (§1)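 Each value is an average log2 ratio of fragment to vehicle, tested by unpaired t-test. The underlying Spectronaut label-free quantities were global-median-normalised, and only proteins with ≥2 unique peptides were included. Triplicate HEK293T lysate samples (495 µg) were exposed to fragment at 200 µM or vehicle for 3 h, then to Biotin-Ahx-Ub-VS at 0.5 µM final for 1 h, before NeutrAvidin enrichment of labelled DUBs, LysC and trypsin digestion, and diaPASEF LC-MS/MS.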
# [2] = target: T2, USP22 (UniProt Q9UPT9)
# T2 sequence (whole entry): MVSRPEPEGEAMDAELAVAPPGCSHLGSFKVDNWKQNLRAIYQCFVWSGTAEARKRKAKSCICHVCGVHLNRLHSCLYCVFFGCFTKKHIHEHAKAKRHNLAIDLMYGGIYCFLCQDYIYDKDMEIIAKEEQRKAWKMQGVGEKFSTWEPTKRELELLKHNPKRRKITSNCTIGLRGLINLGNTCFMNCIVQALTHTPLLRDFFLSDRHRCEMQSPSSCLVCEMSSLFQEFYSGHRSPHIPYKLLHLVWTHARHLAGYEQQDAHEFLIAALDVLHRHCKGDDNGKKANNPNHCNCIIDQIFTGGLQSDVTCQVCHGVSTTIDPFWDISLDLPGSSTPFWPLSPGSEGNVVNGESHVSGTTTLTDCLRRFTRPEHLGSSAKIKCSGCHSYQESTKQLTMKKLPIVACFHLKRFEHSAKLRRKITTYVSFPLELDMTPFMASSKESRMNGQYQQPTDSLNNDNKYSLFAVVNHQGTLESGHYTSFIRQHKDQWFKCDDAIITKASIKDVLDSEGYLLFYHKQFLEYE
# Procedure, shortened: as §1
# [3] = target: USP24 (UniProt Q9UPU5)
# Chain of USP24 (Q9UPU5 whole entry): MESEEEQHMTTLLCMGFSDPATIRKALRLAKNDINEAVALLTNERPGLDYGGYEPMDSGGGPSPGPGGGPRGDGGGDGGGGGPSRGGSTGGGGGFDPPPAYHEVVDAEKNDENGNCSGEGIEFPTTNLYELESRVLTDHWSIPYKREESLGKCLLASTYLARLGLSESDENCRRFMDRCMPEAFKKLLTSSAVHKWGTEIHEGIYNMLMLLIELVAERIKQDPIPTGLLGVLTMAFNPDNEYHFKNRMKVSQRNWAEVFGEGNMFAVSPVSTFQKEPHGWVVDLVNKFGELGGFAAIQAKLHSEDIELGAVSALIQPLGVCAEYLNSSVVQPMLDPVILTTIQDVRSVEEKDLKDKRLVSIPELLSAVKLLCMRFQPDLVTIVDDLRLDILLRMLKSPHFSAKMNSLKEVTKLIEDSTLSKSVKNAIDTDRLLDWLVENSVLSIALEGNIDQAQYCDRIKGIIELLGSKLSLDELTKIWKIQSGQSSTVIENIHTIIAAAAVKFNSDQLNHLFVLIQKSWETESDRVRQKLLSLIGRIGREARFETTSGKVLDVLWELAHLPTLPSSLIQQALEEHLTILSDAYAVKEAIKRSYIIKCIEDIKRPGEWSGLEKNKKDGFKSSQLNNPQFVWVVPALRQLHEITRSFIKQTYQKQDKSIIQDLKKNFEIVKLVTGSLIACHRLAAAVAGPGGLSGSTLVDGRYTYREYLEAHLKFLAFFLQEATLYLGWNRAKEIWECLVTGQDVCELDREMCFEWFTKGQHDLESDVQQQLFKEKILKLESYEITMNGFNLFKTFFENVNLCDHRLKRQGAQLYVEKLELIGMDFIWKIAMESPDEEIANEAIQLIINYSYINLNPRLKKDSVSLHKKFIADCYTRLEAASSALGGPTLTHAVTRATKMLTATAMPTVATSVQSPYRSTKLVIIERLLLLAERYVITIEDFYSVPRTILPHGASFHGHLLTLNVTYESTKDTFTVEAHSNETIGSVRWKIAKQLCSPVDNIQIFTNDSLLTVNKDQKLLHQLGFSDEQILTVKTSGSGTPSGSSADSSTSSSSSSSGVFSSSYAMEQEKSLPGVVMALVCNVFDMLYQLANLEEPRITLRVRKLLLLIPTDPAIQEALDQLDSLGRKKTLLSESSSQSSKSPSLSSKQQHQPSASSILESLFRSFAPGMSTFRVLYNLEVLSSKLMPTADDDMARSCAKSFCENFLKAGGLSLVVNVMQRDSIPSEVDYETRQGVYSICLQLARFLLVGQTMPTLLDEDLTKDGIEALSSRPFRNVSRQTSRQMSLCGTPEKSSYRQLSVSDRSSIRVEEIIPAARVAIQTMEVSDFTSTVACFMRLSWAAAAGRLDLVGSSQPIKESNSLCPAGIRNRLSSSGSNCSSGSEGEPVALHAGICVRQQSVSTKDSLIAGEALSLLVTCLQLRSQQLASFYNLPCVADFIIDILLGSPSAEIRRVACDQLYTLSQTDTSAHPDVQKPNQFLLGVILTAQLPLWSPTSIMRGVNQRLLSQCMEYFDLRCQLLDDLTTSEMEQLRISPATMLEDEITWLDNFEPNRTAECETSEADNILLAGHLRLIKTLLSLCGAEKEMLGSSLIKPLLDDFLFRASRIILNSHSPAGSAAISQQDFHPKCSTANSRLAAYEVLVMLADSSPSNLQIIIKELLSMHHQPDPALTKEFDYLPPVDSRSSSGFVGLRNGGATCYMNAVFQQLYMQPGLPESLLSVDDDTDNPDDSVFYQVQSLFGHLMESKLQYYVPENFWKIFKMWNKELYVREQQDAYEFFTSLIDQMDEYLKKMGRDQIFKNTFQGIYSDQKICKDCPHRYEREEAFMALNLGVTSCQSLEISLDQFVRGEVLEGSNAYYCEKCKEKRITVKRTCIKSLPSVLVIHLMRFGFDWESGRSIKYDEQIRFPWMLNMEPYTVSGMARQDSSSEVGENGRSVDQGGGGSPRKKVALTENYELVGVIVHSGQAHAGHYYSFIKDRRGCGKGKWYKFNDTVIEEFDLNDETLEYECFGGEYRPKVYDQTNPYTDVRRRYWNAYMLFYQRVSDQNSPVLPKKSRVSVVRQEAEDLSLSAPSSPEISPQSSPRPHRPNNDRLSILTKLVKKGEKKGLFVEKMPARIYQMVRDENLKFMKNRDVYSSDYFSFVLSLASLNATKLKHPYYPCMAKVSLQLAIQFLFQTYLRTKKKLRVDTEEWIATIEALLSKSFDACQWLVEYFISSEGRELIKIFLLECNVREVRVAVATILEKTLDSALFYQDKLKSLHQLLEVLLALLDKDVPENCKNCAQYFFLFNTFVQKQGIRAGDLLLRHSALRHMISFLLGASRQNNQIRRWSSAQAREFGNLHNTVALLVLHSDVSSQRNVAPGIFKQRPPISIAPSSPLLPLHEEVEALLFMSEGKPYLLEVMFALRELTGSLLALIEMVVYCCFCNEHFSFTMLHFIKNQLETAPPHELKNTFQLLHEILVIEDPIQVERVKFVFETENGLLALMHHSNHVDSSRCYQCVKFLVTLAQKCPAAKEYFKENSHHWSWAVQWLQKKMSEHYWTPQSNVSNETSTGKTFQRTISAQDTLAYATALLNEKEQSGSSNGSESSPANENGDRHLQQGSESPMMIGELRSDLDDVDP
# Procedure, shortened: as §1
# [4] = target: T3, USP25 (UniProt Q9UHP3)
# T3 sequence (whole entry): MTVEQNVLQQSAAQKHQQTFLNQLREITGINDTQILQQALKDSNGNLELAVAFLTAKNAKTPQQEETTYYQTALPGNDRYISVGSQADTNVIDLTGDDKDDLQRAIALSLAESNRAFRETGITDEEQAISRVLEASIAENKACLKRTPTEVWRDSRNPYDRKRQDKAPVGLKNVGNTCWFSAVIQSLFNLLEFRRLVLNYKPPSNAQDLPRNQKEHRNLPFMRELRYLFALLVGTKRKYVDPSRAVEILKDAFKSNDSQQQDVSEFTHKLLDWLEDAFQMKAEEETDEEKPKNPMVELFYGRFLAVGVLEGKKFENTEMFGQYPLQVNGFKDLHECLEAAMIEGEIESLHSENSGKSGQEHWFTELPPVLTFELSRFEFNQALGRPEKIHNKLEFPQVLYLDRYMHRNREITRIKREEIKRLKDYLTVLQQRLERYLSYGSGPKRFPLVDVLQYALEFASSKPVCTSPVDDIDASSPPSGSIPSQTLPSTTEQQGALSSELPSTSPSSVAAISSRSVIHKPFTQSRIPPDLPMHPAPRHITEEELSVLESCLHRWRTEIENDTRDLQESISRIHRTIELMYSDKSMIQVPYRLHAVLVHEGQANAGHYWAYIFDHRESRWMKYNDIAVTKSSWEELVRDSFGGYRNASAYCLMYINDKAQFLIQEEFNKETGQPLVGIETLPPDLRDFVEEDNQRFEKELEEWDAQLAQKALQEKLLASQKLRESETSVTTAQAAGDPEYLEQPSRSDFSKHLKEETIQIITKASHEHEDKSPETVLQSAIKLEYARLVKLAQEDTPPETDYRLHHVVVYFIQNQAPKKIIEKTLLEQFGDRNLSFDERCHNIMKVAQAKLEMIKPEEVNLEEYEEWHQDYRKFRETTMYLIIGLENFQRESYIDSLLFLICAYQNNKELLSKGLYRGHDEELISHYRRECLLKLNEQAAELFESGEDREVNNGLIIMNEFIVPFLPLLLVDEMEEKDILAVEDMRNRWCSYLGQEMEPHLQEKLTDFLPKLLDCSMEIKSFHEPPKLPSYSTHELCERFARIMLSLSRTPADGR
# Procedure, shortened: as §1
# [5] = target: T4, USP28 (UniProt Q96RU2)
# T4 sequence (whole entry): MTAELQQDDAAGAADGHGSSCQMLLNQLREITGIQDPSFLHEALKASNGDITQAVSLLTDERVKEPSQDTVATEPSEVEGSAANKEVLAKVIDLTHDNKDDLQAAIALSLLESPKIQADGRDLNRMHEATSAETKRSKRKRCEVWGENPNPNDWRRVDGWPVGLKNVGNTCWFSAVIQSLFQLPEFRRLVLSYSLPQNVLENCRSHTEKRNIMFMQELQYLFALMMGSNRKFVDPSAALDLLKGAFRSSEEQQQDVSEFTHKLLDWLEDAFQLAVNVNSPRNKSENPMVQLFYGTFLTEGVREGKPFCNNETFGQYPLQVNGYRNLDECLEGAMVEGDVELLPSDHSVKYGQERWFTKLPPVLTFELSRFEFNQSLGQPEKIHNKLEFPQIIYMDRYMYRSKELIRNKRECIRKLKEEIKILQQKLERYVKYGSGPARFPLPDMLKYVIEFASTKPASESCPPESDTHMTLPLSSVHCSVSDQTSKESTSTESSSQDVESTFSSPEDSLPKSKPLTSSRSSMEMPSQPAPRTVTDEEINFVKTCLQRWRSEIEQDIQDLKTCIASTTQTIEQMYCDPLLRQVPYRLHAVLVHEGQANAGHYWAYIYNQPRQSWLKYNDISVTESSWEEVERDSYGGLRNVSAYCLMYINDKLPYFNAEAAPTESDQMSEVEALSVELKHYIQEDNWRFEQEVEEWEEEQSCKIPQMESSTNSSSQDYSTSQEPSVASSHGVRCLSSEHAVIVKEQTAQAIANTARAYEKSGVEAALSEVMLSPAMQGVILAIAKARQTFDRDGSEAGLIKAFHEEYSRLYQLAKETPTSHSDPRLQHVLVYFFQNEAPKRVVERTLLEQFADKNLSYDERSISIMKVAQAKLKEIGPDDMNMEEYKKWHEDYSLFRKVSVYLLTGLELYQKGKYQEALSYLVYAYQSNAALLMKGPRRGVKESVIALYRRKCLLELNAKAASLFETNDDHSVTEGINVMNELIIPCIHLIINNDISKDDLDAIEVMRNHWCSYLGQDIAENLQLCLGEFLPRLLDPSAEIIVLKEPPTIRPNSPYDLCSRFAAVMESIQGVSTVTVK
# Procedure, shortened: as §1
compound,measurement,setting,value
N#Cc1ccc(Cl)cc1NC(=O)CCl,log2 ratio of Biotin-Ahx-Ub-VS probe labelling,[1],-0.121
same,log2 ratio of Biotin-Ahx-Ub-VS probe labelling,[2],0.184
same,log2 ratio of Biotin-Ahx-Ub-VS probe labelling,[3],-0.83
same,log2 ratio of Biotin-Ahx-Ub-VS probe labelling,[4],-0.912
same,log2 ratio of Biotin-Ahx-Ub-VS probe labelling,[5],-1.49 (active)
